Most compounds without a hit are left out; they make up all but 4.7% or so of the library.
D1 potentiator – enhances dopamine response at the human D1 receptor; HEK293 TREx D1 cells, calcium flux, dopamine EC20 potentiation; potentiation, % at 10 µM; hit rate 0.036% among 360,000; P21728; in the data active = potentiation above about 30%; note: 0% is about no effect
Target sequence (P21728 whole entry, looked up): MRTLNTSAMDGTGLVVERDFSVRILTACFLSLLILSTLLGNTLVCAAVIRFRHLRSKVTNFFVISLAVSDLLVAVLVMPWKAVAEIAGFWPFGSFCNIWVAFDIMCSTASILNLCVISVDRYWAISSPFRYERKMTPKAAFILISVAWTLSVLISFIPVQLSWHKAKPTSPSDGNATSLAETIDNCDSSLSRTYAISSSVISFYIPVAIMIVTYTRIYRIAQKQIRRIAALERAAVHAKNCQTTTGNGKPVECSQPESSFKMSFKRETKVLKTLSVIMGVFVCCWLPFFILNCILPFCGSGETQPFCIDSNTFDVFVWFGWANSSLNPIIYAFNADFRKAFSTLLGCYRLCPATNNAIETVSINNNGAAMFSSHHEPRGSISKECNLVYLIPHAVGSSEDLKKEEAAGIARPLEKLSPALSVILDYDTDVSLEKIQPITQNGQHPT
TRHR enhancer-1 – allosterically enhances the human TRH receptor; P34981; TRHR cells, fluo-8 calcium fluorescence, EC20 TRH enhancement; enhancement, % at 2 µM; hit rate 0.66% among 360,000; AID 493056; in the data active = enhancement above about 30%; note: 0% is about no effect
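Enhancer read-out: after compound pinning and an initial kinetic agonist-mode read, an EC20 of TRH (10 nM final) was injected and fluo-8 calcium signal (Ex 480/Em 530) followed at 1 s/cycle for 100 cycles in TRHR-expressing cells.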
TRHR agonist-1 – TRH receptor (human) agonism | TRHR cells, calcium flux fluo-8, FDSS agonist mode | activation, % at 2 µM | hit rate 0.18% among 360,000; note: 0% is about no effect
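Read-out: compound-evoked intracellular calcium rise in TRHR cells, fluo-8 dye, kinetic FDSS fluorescence at 1 s/cycle following a 10-cycle baseline. Cells cultured overnight before dye loading (30 min–1.5 h, RT).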
D1 agonist – human D1 receptor agonism; P21728; activation, % at 2 µM; HEK293 T-REx D1 cells, calcium flux, agonist mode; hit rate 1% among 360,000; note: 0% is about no effect
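Agonism was scored from calcium flux recorded over 180 s (1 read/s) after pintool compound addition, following a 10-cycle baseline. Cells were inducible force-coupled HEK293 TREx D1, plated overnight at 30 C and loaded with no-wash calcium dye.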
D1 antagonist – blocks dopamine activation of the human D1 receptor; P21728; HEK293 TREx D1 cells, calcium flux, dopamine EC80; hits give low values; activity change, negative = inhibition, % at 10 µM; hit rate 3.2% among 360,000; in the data active = activity change below about -30%; note: % is set by controls: 0 for no effect and ±100 for the full control effect
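After overnight tetracycline induction at 30 C, force-coupled D1 HEK293 cells took up a no-wash calcium dye at room temperature. Compounds were added and monitored 180 s, and the response to EC80 dopamine was then recorded.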
TRHR enhancer-2 – human TRH receptor allosteric enhancement confirmation; AID 493076; shares compounds with TRHR enhancer-1; activity change, negative = inhibition, % at 46.1 µM; TRH receptor cell assay, enhancer confirmation qHTS; 970 tested, under 10 active; active = well fitted curve in the direction sought with a large enough effect; inconclusive = small, poorly fitted or top-dose-only effect, or another doubt; inactive = no such curve, though single readings can be large; an effect the other way counts as inactive or inconclusive;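 note: compound effect scored on response to added TRH at EC20 of 10 nM; 0% is about no effect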
TRHR agonist-2 – confirmation of human TRH receptor agonists | shares compounds with TRHR enhancer-1 | TRHR-expressing cells, agonist activation read-out | Potency, µM (highest dose often 46.1 µM), for inactives: at the top dose activation, hits mostly activators | hit rate 8% among 970; active = well fitted curve in the direction sought with a large enough effect; inconclusive = small, poorly fitted or top-dose-only effect, or another doubt; inactive = no such curve, though single readings can be large; an effect the other way counts as inactive or inconclusive; note: potency is the fitted concentration of half-maximal effect; 0% is about no effect; nearly all actives have a fitted effect of over 75% in size
The depositor's hits bear a star; u = inconclusive; x = no result given; ! = not active in a repeat. Cut-off read from the data, not from the text of the source, unless noted: active = activation above about 30%; inactive = the rest.

SMILES | D1 potentiator | TRHR enhancer-1 | TRHR agonist-1 | D1 agonist | D1 antagonist | TRHR enhancer-2 | TRHR agonist-2
Cc1ccc(Cn2ccc(C3CC3)n2)cc1 | -0.2 | 51.2* | -0.7 | 1.5 | -11.7 | -0.5 | -0.7%
COC(=O)CSc1nnc(Cc2ccccc2)n1-c1ccc(C)cc1 | -1.1 | -3.0 | -0.3 | -2.5 | 11.9 | x | x
COc1ccc(N(CC(=O)NCCc2ccccc2)S(=O)(=O)c2ccc(OC)c(OC)c2)cc1 | -0.6 | -2.1 | -0.6 | 7.0 | -11.8 | x | x
CCc1ccc(Nc2sc(C(=O)c3ccccc3)c(N)c2S(C)(=O)=O)cc1 | 0.9 | -0.1 | -0.2 | 2.4 | 18.1 | x | x
CCc1ccccc1NC(=O)NC1CCCCC1 | 0.2 | 48.3* | 0.1 | 2.8 | 2.4 | -3.0 | -0.5%
O=C(Nc1ccccn1)N1CCOCC1 | -3.8 | 47.9* | 0.3 | 0.9 | 0.0 | -1.8 | -0.6%
O=C(NCCSc1ccc(Cl)cc1)c1ccc(CN2CCOCC2)cc1 | -2.6 | -2.8 | 2.0 | 10.7 | -18.2 | x | x
CCCn1c(SCC(=O)N2CCCCC2)nnc1C(C)C | -1.9 | -5.3 | 32.0* | 3.6 | 7.1 | -4.4 | 1.0%
CC1(C)N=C(c2ccc(F)cc2)C(=O)N1CC(=O)Nc1ccccc1Cl | 0.8 | 3.1 | 0.3 | 18.1 | -3.9 | x | x
NS(=O)(=O)c1ccc(CCNC(=O)c2cccc([N+](=O)[O-])c2)cc1 | -1.6 | -3.0 | 1.6 | 0.7 | 4.7 | x | x
N#C/C(=C(/O)c1ccccc1F)c1nc2cc(C(F)(F)F)ccc2s1 | -3.2 | 41.1* | 0.9 | 2.4 | -15.1 | -0.9 | -0.7%
COC(=O)CCCNC(=O)OCc1ccc([N+](=O)[O-])cc1 | -6.5 | 67.1* | -1.0 | 2.7 | 13.2 | -3.5 | 1.7%
Cc1c(C(=O)NCc2cccc(Br)c2)oc2ccc3c(c12)C(=O)CC(C)(C)O3 | 6.6 | 3.4 | 0.9 | 6.5 | 5.1 | x | x
O=C(Cn1c(=O)n(Cc2ccco2)c(=O)c2cccnc21)Nc1ccccc1F | 3.8 | 0.0 | -0.3 | 0.2 | -8.9 | x | x
Cc1ccc(N2CCN(C(=O)c3nn(C)c4c3CSc3ccccc3-4)CC2C)cc1 (configuration not stated) | -0.5 | 0.2 | 0.2 | -0.6 | 5.5 | x | x
C=CCNC(=O)C(=O)NCC1CCCN1CC (configuration not stated) | -0.3 | 41.5* | 1.0 | 3.4 | 13.2 | -4.3 | -0.3%
COc1ccc(C(=O)OCC(=O)NCC2CCCCC2)cc1F | 2.3 | 41.4* | -1.2 | 4.9 | 1.8 | 3.2 | 0.6%
Cc1ccc(N(CC(=O)Nc2cccc(Cl)c2)S(=O)(=O)c2cccs2)cc1 | -1.4 | -3.8 | 4.8 | 18.5 | -16.8 | x | x
CC(=O)c1cn(C)c(=O)[nH]c1=O | -2.5 | 4.1 | 0.6 | -0.2 | -11.7 | x | x
Nc1nnc(-c2cc3c(ccc4ccccc43)oc2=O)s1 | 11.7 | -1.3 | 41.4* | 49.3* | -8.9 | 7.2 | u
Nc1c(S(=O)(=O)c2ccccc2)c2nc3ccccc3nc2n1Cc1ccco1 | -5.8 | 2.3 | 28.1 | 29.7 | -21.2 | -1.0 | u
COc1ccc(C(=O)NC2CC2)cc1OC1CCN(C(C)CSC)CC1 (configuration not stated) | -13.2 | 2.1 | 26.4 | 2.7 | -22.3 | -5.3 | 5.5%
Cc1oc(-c2ccccc2)nc1C(=O)OCC(=O)NC(=O)NCC(C)C | -3.6 | 48.6* | 0.2 | 0.3 | -14.0 | -4.4 | -0.7%
CC(C)[C@H](NC(=O)c1c(F)cccc1F)C(=O)OCC(=O)NC(=O)NC1CCCC1 | 0.4 | 55.4* | -0.5 | 2.6 | 2.6 | -3.2 | -0.3%
COc1ccc(C(CNC(=O)c2ccc(Cl)c(NC(=O)c3cccs3)c2)N2CCCC2)cc1 (configuration not stated) | -3.0 | 59.7* | 0.9 | 7.1 | -13.7 | -1.2 | 3.1%
SMILES | D1 potentiator | TRHR enhancer-1 | TRHR agonist-1 | D1 agonist | D1 antagonist | TRHR enhancer-2 | TRHR agonist-2
Cc1ccc(C(=O)N2CCCCC2C(=O)O)o1 (configuration not stated) | -0.8 | -3.3 | 0.4 | 1.3 | 4.7 | x | x
CC(C)(C)c1ccc(C(=O)Nc2onc3c2CCCC3)cc1 | -0.9 | -3.1 | 0.2 | -1.5 | -6.1 | x | x
CN(C(=O)c1cc(COc2ccc(F)cc2Cl)on1)C1CCCc2ccccc21 (configuration not stated) | 2.7 | 2.1 | 1.4 | 18.1 | -2.4 | x | x
COc1ccc(NC(=O)CNS(=O)(=O)c2ccc(Cl)cc2)cc1 | 5.1 | 44.2* | -0.7 | 0.2 | 10.8 | -8.3 | 1.3%
COc1ccc(CN2COc3ccc4c(-c5ccccc5)cc(=O)oc4c3C2)cc1 | -1.4 | -0.5 | -1.2 | 27.6 | -24.6 | x | x
CN(C)CCNC(=O)c1ccc(CS(=O)(=O)c2c(Cl)cccc2Cl)o1 | -2.8 | 1.5 | 0.1 | 5.3 | 25.2 | x | x
COCCNC(=O)CCCn1c(SCC(=O)NCc2ccc(C)cc2)nc2c(sc3ccccc32)c1=O | 4.0 | -3.1 | -0.1 | 1.8 | -6.0 | x | x
CCCNC(=O)C(=O)NCC1CCCN1CC (configuration not stated) | 2.7 | 27.1 | 0.4 | 2.3 | 10.4 | x | x
Cc1ccc(NC(=O)CSc2nc(-c3cccs3)nc3cc(=O)[nH]n23)cc1C | -3.4 | -5.0 | -0.6 | 2.3 | -5.6 | x | x
O=C(O)c1cn(-c2ccc(F)cc2)c2cc(Cl)c(F)cc2c1=O | 4.1 | -0.1 | 0.5 | 1.7 | -3.7 | x | x
O=C(CCN1C(=O)c2ccccc2Sc2ncccc21)Nc1ccc(F)cc1 | 3.5 | 7.0 | -0.2 | 1.7 | 18.3 | x | x
CCOc1ccc(CN(C(=O)/C=C/c2ccco2)C2CCS(=O)(=O)C2)cc1 (configuration not stated) | -1.5 | -8.5 | 40.8* | -0.1 | 4.3 | 0.7 | 0.5%
CC1=C(C(=O)N2CCCCC2)C2(CCC(C)CC2)OC1=O (configuration not stated) | 1.9 | 6.0 | 0.0 | 1.8 | 1.4 | x | x
Cc1ccc(/C=N/NC(=O)c2ccccc2OCc2cccc(Br)c2)o1 | -5.0 | 57.7* | -0.2 | -1.4 | -10.9 | 4.8 | 0.7%
Cc1cc(NC(=O)CN2C(=O)/C(=C/c3cccc(Br)c3)SC2=S)no1 | -11.0 | 47.1* | 1.2 | 3.3 | 5.2 | 7.2 | 2.2%
CCOCCCn1c(SCC(=O)Nc2ccc(C)cc2)nc2ccccc2c1=O | 1.5 | -4.9 | 0.2 | -0.9 | 0.3 | x | x
COc1cccc(NS(=O)(=O)c2ccc3c(c2)N(C(C)=O)CCO3)c1 | -4.7 | 103.9* | 0.3 | 5.5 | -11.5 | -0.8 | -0.6%
Cc1ccc(NC(=O)c2oc3ccccc3c2NC(=O)C2CCCCC2)cc1 | -4.0 | 1.8 | -1.9 | 4.7 | 10.9 | x | x
Cc1ccc(CNS(=O)(=O)c2ccc3c(c2)NC(=O)C(C)S3)cc1 (configuration not stated) | -1.0 | 1.2 | 0.3 | 5.1 | -16.1 | x | x
CS(=O)(=O)c1cccc(-c2csc(N3CCC(C(N)=O)CC3)n2)c1 | -7.9 | 47.6*! | -0.1 | 3.0 | 6.7 | 4.0 | 7.0%

Screening results from PubChem.
